Results taken from PubChem BioAssay (NCI).
This is part of a sample that, as a whole, favours compounds with a hit. Of some 83,000 tested, about 20% had one in any assay.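 For each line, cells grew in 96-well plates with the test compound present at a single concentration for 48 hours.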 Values without a mark were called inactive. The source made the active and inactive calls. How the source made its calls: active means growth percent below 10; inactive means the rest.

How the values were obtained:
Assay in all cases: NCI-60 one-dose screen, 48 h (100 = growth as untreated, 0 = no growth, -100 = all killed)
DU-145 prostate = conditions: 10 µM unless noted
K-562 leukemia = conditions: 10 µM unless noted
MALME-3M melanoma = conditions: 10 µM unless noted
MDA-MB-231 breast = conditions: 10 µM unless noted
RXF 393 renal = conditions: 10 µM unless noted
SF-268 CNS = conditions: 10 µM unless noted
SF-295 CNS = conditions: 10 µM unless noted
SF-539 CNS = conditions: 10 µM unless noted
UACC-257 melanoma = conditions: 10 µM unless noted
M14 melanoma = conditions: 10 µM unless noted
HCT-15 colon = conditions: 10 µM unless noted
HT29 colon = conditions: 10 µM unless noted
SNB-19 CNS = conditions: 10 µM unless noted
U251 CNS = conditions: 10 µM unless noted
PC-3 prostate = conditions: 10 µM unless noted
SK-MEL-5 melanoma = conditions: 10 µM unless noted
UACC-62 melanoma = conditions: 10 µM unless noted
LOX IMVI melanoma = conditions: 10 µM
SK-MEL-28 melanoma = conditions: 10 µM unless noted

SMILES | growth (DU-145 prostate) | growth (K-562 leukemia) | growth (MALME-3M melanoma) | growth (MDA-MB-231 breast) | growth (RXF 393 renal) | growth (SF-268 CNS) | growth (SF-295 CNS) | growth (SF-539 CNS) | growth (UACC-257 melanoma) | growth (M14 melanoma) | growth (HCT-15 colon) | growth (HT29 colon) | growth (SNB-19 CNS) | growth (U251 CNS) | growth (PC-3 prostate) | growth (SK-MEL-5 melanoma) | growth (UACC-62 melanoma) | growth (LOX IMVI melanoma) | growth (SK-MEL-28 melanoma)
CN(C)CCOc1ccc(C(=O)C2[C@H](c3ccc(Cl)cc3)[C@@H](c3ccccc3)NC23C(=O)Nc2ccc(Br)cc23)cc1 (some centres undefined) | 14.3% | -32.3% (active) | -50.2% (active) | -20.5% (active) | -0.638% (active) | 41.8% | -53.4% (active) | 13% | 53.8% | -71.5% (active) | -81.5% (active) | -85.7% (active) | 54.1% | -93.2% (active) | -3.48% (active) | -16.1% (active) | 43.3% | -100% (active) | 37.6%
CN(C)CCCNC(=O)c1cc(NC(=O)c2cc(NC(=O)c3ccc(C#Cc4ccccc4)cc3)cn2C)cn1C | 18.2% | -54.9% (active) | -95.8% (active) | -68.8% (active) | -37.7% (active) | 18.1% | -91.8% (active) | -84.1% (active) | 43.8% | -79.8% (active) | -20.6% (active) | -68.4% (active) | 24.7% | -91.6% (active) | -30.8% (active) | -93.7% (active) | -33.1% (active) | -100% (active) | 47.1%
N/N=C(\N)c1c(N)nc(=S)[nH]c1-c1ccc(Cl)cc1Cl | 120% | 105% | 92.3% | 94.9% | 115% | 108% | 94.5% | 94.6% | 108% | 107% | 111% | 111% | 93.4% | 104% | 96.8% | 108% | 93.8% | 106% | 116%
COC1=C[C@]23CCC(=O)N2CCc2cc4c(cc2[C@@H]3[C@@H]1OC(=O)[C@H](C)O)OCO4 | 31.7% | 7.08% (active) | -28.6% (active) | 61.8% | 5.61% (active) | 66.2% | 29.7% | -34.5% (active) | 27.9% | 10.4% | -1.4% (active) | 1.93% (active) | -1.61% (active) | -3.63% (active) | 14.8% | -2.42% (active) | 31.5% | -57.2% (active) | 15.1%
COc1ccc(-c2ccnc(SCc3cc4ccccc4[nH]c3=O)n2)cc1 | 81.2% | 11.1% | 65.9% | 59.1% | 40.2% | 87.7% | 50.3% | 50% | 79.5% | 44.8% | 28.2% | 29.5% | 64% | 64.1% | 69.6% | 59.1% | 44.8% | 49.9% | 73%
CC(=O)c1cc(C(=O)c2ccccc2)n2c1ccc1ccccc12 | 128% | 94.4% | 131% | 78.4% | 93.1% | 110% | 106% | 82.5% | 118% | 101% | 104% | 109% | 98% | 106% | 81% | 104% | 86.9% | 96.7% | 122%
CC1(C)CC[C@]2(C(=O)O)CC[C@]3(C)C(=CCC4[C@@]5(C)C[C@@H](O)[C@@H]6OC(c7cccc(Br)c7)OC[C@@]6(C)C5CC[C@]43C)C2C1 (some centres undefined) | 32.5% | 16% | 73.9% | 71.2% | 71.3% | 47.5% | 33% | 54.6% | 53.1% | 53.2% | 20.7% | 21.5% | 47.1% | 22.9% | 25.3% | 41.3% | 55.5% | 16.5% | 74.2%
CCOC(=O)/C=C/c1cccc2c1C(=O)NC(C)(c1cc3cc(Cl)ccc3oc1=O)N2 (centres undefined) | 37.7% | 19% | 32.7% | 32.1% | -1.81% (active) | 45.5% | 19.3% | 38.5% | 44.3% | 22.3% | 20.9% | 32.5% | 33.8% | 33.9% | 17.4% | 10.2% | 13.4% | 22.2% | 53.9%
Cn1cc(-c2cc(N)n3nc(-c4c[nH]c5ccccc45)cc3n2)c2cc(Br)cnc21 | 5.95% (active) | -23.9% (active) | -83.9% (active) | -83.4% (active) | -76.3% (active) | 0.392% (active) | -71.6% (active) | -93.5% (active) | -78.9% (active) | -71% (active) | -58.5% (active) | -80.7% (active) | -39.6% (active) | -79.7% (active) | -43.3% (active) | -94.2% (active) | -95% (active) | -94.1% (active) | -96.2% (active)
COc1cc2oc(-c3cccc(C(=O)Nc4ccc(Cl)cc4)c3)cc(=O)c2c(OCCNC(=O)[C@H](CO)NC(=O)OC(C)(C)C)c1OC | 32.2% | 11.3% | 20% | 2.74% (active) | -25.7% (active) | 41.4% | -16.4% (active) | -54.2% (active) | -41.7% (active) | -7.57% (active) | 16.5% | -26.9% (active) | 29.7% | 24% | 12.9% | -75.2% (active) | 7.14% (active) | -67.5% (active) | -23.8% (active)
COc1ccc2c(c1)c(/C=N/Nc1ccc3ccccc3n1)cn2C | 36.2% | -40.1% (active) | 12.6% | -23.1% (active) | 33.4% | 37.2% | -60.4% (active) | -36.2% (active) | 61.7% | -6.98% (active) | -44.8% (active) | -66.7% (active) | 71.3% | 7.9% (active) | 7.27% (active) | 23% | 20.6% | -97.9% (active) | -1.59% (active)
C=C1CC[C@@H]2[C@]3(C)COC(c4cn[nH]c4-c4ccc(F)cc4)O[C@@H]3CC[C@@]2(C)[C@@H]1C/C=C1/C(=O)OCC1O (some centres undefined) | -23% (active) | -24.2% (active) | -44.7% (active) | -40.5% (active) | -86% (active) | 16.9% | -26.8% (active) | -83.2% (active) | -44.6% (active) | -63.4% (active) | -56.8% (active) | -2.38% (active) | 21.6% | -83.2% (active) | 8.84% (active) | -79% (active) | -73.7% (active) | -100% (active) | -75.6% (active)
C=C1CCC2C3(C)COC(c4ccco4)OC3CCC2(C)C1CC(Sc1ccccc1)C1=CCOC1=O (centres undefined) | 78.4% | 18.5% | 94.9% | 78.5% | 96.5% | 91.5% | 76.1% | 48.3% | 54.1% | 61.6% | 3.97% (active) | 8.59% (active) | 86.2% | 31.9% | 50.2% | 63.4% | 30.2% | -96.1% (active) | 56.1%
COc1ccc(/C=C/c2nc3ccccc3c(=O)n2CC(=O)Nc2ccc(OC)cc2)cc1 | 77.2% | 95.3% | 73.7% | 27.3% | 70.5% | 71.4% | 74.6% | -18.5% (active) | 103% | 90.3% | 88.4% | 72.9% | 51.9% | 25.6% | 46.1% | 92.3% | 74.7% | 64.8% | 103%
COc1ccc(-c2nc3cc(C)ccc3n2CC(=O)N=Nc2c(O)[nH]c3ccccc23)cc1 | 9.13% (active) | 4.42% (active) | -60% (active) | -54.2% (active) | -29.7% (active) | -5.5% (active) | 15.4% | -90.2% (active) | -7.27% (active) | -71.5% (active) | -64.7% (active) | -28.2% (active) | 19.1% | 5.59% (active) | 8.89% (active) | -93% (active) | -37.2% (active) | -63.5% (active) | -57.5% (active)
CCCCSc1nc(Nc2ccc(S(N)(=O)=O)cc2)c(C#N)c(-c2ccc(Cl)cc2)n1 | 53% | 5.58% (active) | 22.9% | -36.1% (active) | 16.8% | 69.2% | 8.15% (active) | -25.2% (active) | 76% | 10.6% | -8.65% (active) | 8.86% (active) | 45.5% | -55.7% (active) | 55.8% | 59.6% | 48.4% | -99.9% (active) | 63%
